ALDH1A1 inh – inhibitors of human aldehyde dehydrogenase 1A1 | Purified ALDH1A1, NADH fluorescence, propionaldehyde substrate | Potency, µM (top dose mostly 75.3 µM), hits mostly inhibitors | 220,000 tested, 7.3% active | AID 1030
Target sequence (P00352 whole entry, looked up): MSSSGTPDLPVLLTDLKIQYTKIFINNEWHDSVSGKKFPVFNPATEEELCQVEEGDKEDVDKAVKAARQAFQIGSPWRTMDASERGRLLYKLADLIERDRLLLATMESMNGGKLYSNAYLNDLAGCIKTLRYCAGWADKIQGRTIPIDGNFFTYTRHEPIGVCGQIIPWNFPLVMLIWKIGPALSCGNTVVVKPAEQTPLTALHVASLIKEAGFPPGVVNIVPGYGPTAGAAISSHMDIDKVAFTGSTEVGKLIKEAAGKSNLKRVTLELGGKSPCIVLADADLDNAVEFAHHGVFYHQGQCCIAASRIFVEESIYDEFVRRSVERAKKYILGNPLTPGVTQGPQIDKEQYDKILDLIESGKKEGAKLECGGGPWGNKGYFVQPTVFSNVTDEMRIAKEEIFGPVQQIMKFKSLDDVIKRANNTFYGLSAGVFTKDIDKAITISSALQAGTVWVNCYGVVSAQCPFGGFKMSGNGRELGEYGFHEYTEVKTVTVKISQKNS
HPGD block – blocks human HPGD enzyme activity. P15428. purified HPGD, NADH fluorescence kinetic, PGE2 substrate. Potency, µM, usual class: inhibitors. 150,000 tested, 4.3% active
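20 nM HPGD preincubated 15 min at room temperature with compound in 50 mM Tris-HCl pH 8, 0.01% Tween 20. Started with 1 mM NAD+ and 30 uM prostaglandin E2; NADH fluorescence (360/450 nm) read 5 times over 30-s intervals, last minus first.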
PNC inhibitor – blocks assembly of the perinucleolar compartment | PC3M PTB-GFP, PNC prevalence imaging, 16 h; hits give low values | activity change (PNC), negative = inhibition, % at 10 µM | 140,000 tested, 3.1% active | AID 2417;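 active = readout at or below -70, meaning at least 70% loss of cells showing the perinucleolar compartment, a nuclear body marking cancer cells; inconclusive = readout between -30 and a set limit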
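Read-out is percentage of cells bearing a perinucleolar compartment, from automated 20x imaging of fixed, Hoechst-stained PC3M PTB-GFP cells. Cells were seeded 4 h, then exposed 16 h to compound (23 nl of library stock) in duplicate plates.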
Numbers stand for hits; 0 = inactive; ? = inconclusive; - = not tested or not shown; [ ] = another dose, or the depositor's remark. Shown are actives, neighbours in structure and some others; about 11% of the full set was active somewhere. Unless noted, calls come from the whole dose curve; as a rule, active = well fitted inhibition curve with a large enough effect (not every such curve was filed as active); inconclusive = small, poorly fitted or top-dose-only effect, or another doubt; inactive = no such curve, though single readings can be large or run the other way.

SMILES | ALDH1A1 inh | HPGD block | PNC inhibitor
S=C(Nc1ccc(Nc2ccccc2)cc1)NC1CCCCCC1 | 0 | - | -
COC(=O)[C@@H](NC(=O)O[C@@H]1C(=O)c2ccc(OC)cc2O[C@H]1c1ccc2c(c1)OCO2)C(C)C | 0 | 0 | -
CCN1CCC(O)([C@H](C(=O)O)c2ccccc2)CC1 | 0[13.5 µM] | 0 | -
COC(=O)[C@H]1C[C@@H]1[C@H](NC(=O)c1ccccc1)c1ccccc1 | 8.9µM | 0 | 0
COc1ccc(Nc2ccnc(Nc3ccc(OC)cc3)n2)cc1 | ? | 0 | -93
O=C(N/N=C/c1ccc(COc2ccc(Br)cc2)o1)c1ccco1 | 0 | 0 | 0
CCCCNC(=O)/C(=C\c1ccc([N+](=O)[O-])o1)NC(=O)c1ccccc1 | 0 | - | -
COc1ccc(S(=O)(=O)N2CCCCCC2)cc1 | 0 | 0 | 0
O=C1c2ccccc2C(=O)N1CCCOc1ccccc1 | 0 | 0 | 0
COc1ccc(C(=O)/C=C/C(=O)N(Cc2ccc(F)cc2)C(C(=O)NC2CCCCC2)c2ccncc2)c(O)c1 (stereo unspecified) | 0 | 0 | 0
CC(=O)N1CCCc2cc(S(=O)(=O)NCCC3=CCCCC3)ccc21 | 1.8µM | 0 | -86
CC(C)(C)OC(=O)NCCCCCc1nnc(SCC(=O)Nc2cccc(Cl)c2)o1 | ? | 14µM | 0
N#Cc1c(Nc2ccccc2)sc(C(=O)c2ccccc2)c1N | 13µM | 0 | 0
CN(C)CCOc1ncnc2c1oc1ccccc12 | 0 | 0 | -112
CC(=O)NC(=S)NNC(=O)CCc1ccccc1 | 20µM | - | -
Cc1ccc(S(=O)(=O)Cn2nnnc2C(C(C)C)N2CCSCC2)cc1 (stereo unspecified) | 0 | 0 | 0
CCCC(=O)Nc1sc(C)c(C)c1C(=O)Nc1cccc(C)c1 | 0 | 0 | 0
Cc1ccccc1S(=O)(=O)NCc1cccnc1 | 0 | 0 | 0
O=C(CC(Nc1cccc(Cl)c1Cl)C(=O)O)c1ccccc1 (stereo unspecified) | 0.35µM | - | -
CCn1c(C)cc(/C=C2/NC(=O)N(CC(=O)Nc3cccc(C)c3)C2=O)c1C | 0 | 0 | ?
COc1ccc(C(=O)N2CCC3(CC2)CCN(c2cccc(-c4ccccc4)c2)CC3)cc1 | ? | 0 | -
CCNc1nc2c(c(=O)[nH]c(=O)n2C)n1CC(C)C | 0 | 0 | 0
O=C(NC(=S)NCCC1=CCCCC1)c1cccnc1 | 14.1µM | - | -
CC(OC(=O)c1cccs1)C(=O)NCc1ccco1 (stereo unspecified) | 0 | 0 | ?
COc1cccc(CC2(CO)CCCN(Cc3ccc(CO)o3)C2)c1 (stereo unspecified) | 0 | - | -
SMILES | ALDH1A1 inh | HPGD block | PNC inhibitor
CC(=O)c1cccc(NC(=O)COC(=O)c2cccs2)c1 | 14.1µM | - | -
Cc1ccc(S(=O)(=O)Nc2cc(C(F)(F)F)ccc2N2CCOCC2)cc1 | 0 | 0 | ?
C[C@@H]1CC[C@]2(C(=O)O)CC[C@]3(C)C(=CCC4[C@@]5(C)C[C@@H](O)[C@H](O)[C@@](C)(CO)C5[C@H](O)C[C@]43C)C2[C@H]1C (stereo partly specified) | 0 | 0 | -
COc1ncnc2c1oc1nc(CC(C)C)c3c(c12)CC(C)(C)OC3 | 1µM | 0 | 0
CCCCCOC(=O)Cn1c(N2CCCCCC2)nc2c1c(=O)[nH]c(=O)n2C | ? | 0 | 0
COc1cccc(NC(=O)Cn2c(CCC(=O)O)ccc2-c2ccc(C)cc2)c1 | 0 | - | -
O=C(NCc1cccnc1)/C(=C\c1ccc(-c2ccc(Cl)c(Cl)c2)o1)S(=O)(=O)c1ccccc1 | 0 | ? | -81
Cc1ccc(-c2csc(NC(=O)c3cccc(S(=O)(=O)N4CCN(C)CC4)c3)n2)cc1 | 2.51µM | 0 | 0
O=C(CSCc1ccc(Br)cc1)Nc1ccc(S(=O)(=O)N2CCOCC2)cc1 | ? | 0 | 0
CCN(CC(=O)Nc1ccc(Cl)c(S(=O)(=O)N(C)C)c1)CC(=O)NC(C)C | 0 | - | -
Cc1cccc(CSc2nc3[nH]ncc3c(=O)[nH]2)c1 | 8.9µM | - | -
Cc1ccc2nc(SC(C)C(=O)NCc3ccc4c(c3)OCO4)[nH]c2c1 (stereo unspecified) | 0 | - | 0
CC1CCc2c(nc3ncnn3c2NCCc2ccccc2F)C1 (stereo unspecified) | 0 | - | -
C=C(C)COc1ccc(-c2n[nH]c(C)c2-c2ccc(OC)cc2)c(O)c1 | ? | 0 | 0
CCc1c(C(=O)Nc2cc(C)ccc2OC)[nH]c(C)c1C(C)=O | 0 | 0 | -93.5
Cc1cc(C(F)(F)F)nc(SCC(=O)NC2=NC(=O)C(C)S2)n1 (stereo unspecified) | ? | 0 | 0
CC1=NCCN1S(=O)(=O)c1ccccc1[N+](=O)[O-] | 0 | - | -
C/C(=N\N1CCN(C)CC1)c1ccc(Cl)c(Cl)c1 | 0 | - | -
CC(NC(=O)CSc1nnc(CC(=O)Nc2ccc(Cl)c(Cl)c2)n1C)c1ccccc1 (stereo unspecified) | ? | 28µM | 0
Cc1cccc(NC(=O)CSc2nc(N)cc(N)n2)c1 | 0 | 0 | 0
Cc1ccc(C)c(NC(=O)CSc2nc3ccc(N4C(=O)c5ccccc5C4=O)cc3s2)c1 | ? | 0 | 0
O=C(c1cccs1)n1nc(-c2ccco2)nc1SCc1ccccc1 | 0 | ? | 0
COC(=O)C(OC(=O)c1ccc(OC)cc1)C(=O)OC | 0 | 0 | -100
COc1cccc(Nc2nc(CN3CCOCC3)nc3sc4c(c23)CCCC4)c1 | 0 | 0 | 0
C#CCCCO/N=C1/[C@H]2O[C@@H]2[C@@H](O)[C@H]2[C@H]1CCn1c(=O)n(C)c(=O)n12 | 0[13.5 µM] | - | -
SMILES | ALDH1A1 inh | HPGD block | PNC inhibitor
COc1ccc(OC)c(NC(=O)C(=O)N/N=C/c2ccccc2[N+](=O)[O-])c1 | 0 | 0 | 0
CN(C)S(=O)(=O)c1cc(NC(=O)CN2CCOCC2)ccc1Cl | 0 | - | -
CCc1nc(Nc2ccncc2)c2oc3ccccc3c2n1 | ? | 0 | 0
Cc1ccc(S(=O)(=O)N2CCCOC2CNC(=O)C(=O)NCc2ccncc2)cc1 (stereo unspecified) | ? | 0 | ?
CC(C)(C)C1CCC2(CC1)C(C#N)=C(SCC(=O)NC1CCCCC1)NC(=O)C2C#N (stereo unspecified) | ? | 0 | 0
O=C(O)CC1S/C(=N/N=C/c2ccc(Br)cc2)N(c2ccccc2)C1=O (stereo unspecified) | 14µM | - | -
Cc1ccc(/C=N/n2c(C)cc(C)c(C#N)c2=O)o1 | 0 | 0 | 0
O=C(COc1ccccc1)Nc1ccc(OC(F)(F)C(F)F)c(NC(=O)COc2ccccc2)c1 | 0 | 0 | 0
Cc1cccc(C)c1-n1nnnc1-c1cnccc1C(F)(F)F | 20µM | - | -
Cc1nn(CCc2n[nH]c(=S)n2C2CCCCC2)c(C)c1Br | 20µM | 25µM | 0
CCn1c(CCc2ccccc2)n[nH]c1=S | 0 | - | -
O=C1NC(c2ccccc2)=CC(c2ccccc2)N1 (stereo unspecified) | 0 | - | -
COC(=O)c1ccccc1NC(=O)CN(C)S(=O)(=O)c1cc(C)ccc1OC | ? | 0 | 0
COC(=O)c1c(NC(=O)CCNCc2ccco2)sc2c1CCC2 | 24µM | - | -
Cc1ccc(C(=C2C3C=CC2C2C(=O)NC(=O)C32)c2ccc(C)cc2)cc1 (stereo unspecified) | 0.891µM | 0 | 0
Cc1ccc2nc(N3CCN(C(=O)c4cccs4)CC3)c(C#N)cc2c1 | ? | - | 0
CC1=NN(c2ccc(C)c(C)c2)C(=O)/C1=C\C=C\c1ccc([N+](=O)[O-])o1 | 8.9µM | - | -
CSc1nc2sc3c(c2c(=O)n1C)CCC(C)C3 (stereo unspecified) | 25.1µM | 0 | 0
O=C(CSc1nc2ccccc2n1S(=O)(=O)c1ccccc1)N1CCCCC1 | 0 | 1.8µM | 0

High-throughput results deposited in PubChem BioAssay by National Center for Advancing Translational Sciences (NCATS).
